Laboratory results taken from PubChem BioAssay (Tox21).
Inconclusive results are not listed. Calls of active or inactive are those of the source. Unless noted, calls come from the whole dose curve; as a rule, active = well fitted curve in the direction sought with a large enough effect in the repeat runs; inconclusive = weak or mixed curves; inactive = no such curve, though single readings can be large; an effect the other way counts as inactive or inconclusive.

Columns and labels:
[1] = qHTS assay to identify small molecule antagonists of the androgen receptor (AR) signaling pathway using the MDA cell line in the presence of 0.5 nM R1881 - cell viability counter screen (AID 1259242); note: nearly all actives have a fitted effect of over 45% in size
In short: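 Viability of MDA-kb2 cells was multiplexed with the luciferase AR readout; after 16 hr with compounds and R1881 at 0.5 nM final, CellTiter-Fluor fluorescence was recorded.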

[2] = molecular target: Estrogen receptor (Homo sapiens) (UniProt P03372); assay: qHTS assay to identify small molecule antagonists of the estrogen receptor alpha (ER-alpha) signaling pathway using the BG1 cell line in the presence of 0.1 nM 17-beta-estradiol (AID 1259244); note: nearly all actives have a fitted effect of over 50% in size
In short: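 Estradiol at 0.1 nM (final) stimulates the endogenous ER-alpha of VM7Luc4E2 cells carrying an ERE-driven luciferase; compounds are co-incubated 22 h at 37C and luciferase output quantified by luminescence.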

[3] = qHTS assay to identify small molecule HDAC inhibitors (AID 1259364); note: potency is the fitted concentration of half-maximal effect;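 note: wild-type HCT-116 cells with endogenous class I/II HDAC activity; nearly all actives have a fitted effect of over 45% in size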; for activity change, negative = inhibition: top concentration of the series differs between compounds
In short: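 Read-out: luminescence of HDAC-Glo I/II reagent, 30 min RT, reflecting class I/II deacetylase activity in whole HCT-116 cells pre-exposed 2 h to DMSO-dissolved compounds.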

[4] = qHTS assay to identify small molecule HDAC inhibitors - cell viability counter screen (AID 1259365); note: series mostly up to about 92 µM; nearly all actives have a fitted effect of over 50% in size
In short: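 Luminescence from CellTiter-Glo, developed 30min at room temperature, reports viability of wild-type HCT-116 cells treated 2hr with compounds at 37 C and 5% CO2 after overnight plating.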

[5] = qHTS assay to identify small molecule antagonists of the sonic hedgehog signaling (Shh) pathway - cell viability counter screen (AID 1259367); note: nearly all actives have a fitted effect of over 55% in size
In short: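 NIH/3T3-derived Gli1-Luc reporter cells (2,000 per well) rested 4 hr at 37 C, then received DMSO compounds plus conditioned medium. After 23 hr of treatment, CellTiter-Fluor was added for 1 hr at 37C and fluorescence read.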

[6] = qHTS assay to identify small molecule agonists of the sonic hedgehog signaling (Shh) pathway (AID 1259368; calls by dose curve;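 note: NIH/3T3-derived 3T3Gli1-Luc cells carrying a stable Gli1-driven firefly luciferase reporter; series mostly up to about 92 µM; nearly all actives have a fitted effect of over 15% in size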)
In short: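 A Gli1 transcriptional response element controlled firefly luciferase in 3T3Gli1-Luc cells. Compounds and a positive control were added 4 hr after plating, and cells were incubated a further 24 hr at 37 C before luminescence detection.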

[7] = qHTS assay to identify small molecule antagonists of the sonic hedgehog signaling (Shh) pathway (AID 1259369; calls by dose curve; note: nearly all actives have a fitted effect of over 45% in size; note: potency is the fitted concentration of half-maximal effect)
In short: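 For antagonist detection, the reporter line received test compounds together with conditioned medium, incubated 24hr at 37 C, 5% CO2, then luminescence was recorded following 30min room-temperature luciferase reagent incubation.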

[8] = qHTS assay to identify small molecule agonists of the sonic hedgehog signaling (Shh) pathway - cell viability counter screen (AID 1259366); note: nearly all actives have a fitted effect of over 50% in size; note: potency is the fitted concentration of half-maximal effect
In short: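 Cytotoxicity counter screen run in the same wells as the Shh reporter assay. NIH/3T3 cells carrying a Gli1 response element–driven luciferase were treated with DMSO-dissolved compounds for 24hr, and live-cell protease activity was measured with CellTiter-Fluor.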

[9] = qHTS assay to identify small molecule phospholipidosis (PLD) inducers (AID 1259344; active = well fitted curve in the direction sought with a large enough effect; an effect the other way counts as inactive or inconclusive)
In short: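 HepG2 cells on collagen I, attached 4 h at 37 C, were co-treated with compound and LipidTOX Red dye for 24 h at 37 C, then fixed with paraformaldehyde plus Hoechst 33342 and imaged by high-content microscopy for phospholipid accumulation.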
% is set by controls: 0 for no effect and ±100 for the full control effect.

Chain of Estrogen receptor (Homo sapiens) (P03372 whole entry, looked up): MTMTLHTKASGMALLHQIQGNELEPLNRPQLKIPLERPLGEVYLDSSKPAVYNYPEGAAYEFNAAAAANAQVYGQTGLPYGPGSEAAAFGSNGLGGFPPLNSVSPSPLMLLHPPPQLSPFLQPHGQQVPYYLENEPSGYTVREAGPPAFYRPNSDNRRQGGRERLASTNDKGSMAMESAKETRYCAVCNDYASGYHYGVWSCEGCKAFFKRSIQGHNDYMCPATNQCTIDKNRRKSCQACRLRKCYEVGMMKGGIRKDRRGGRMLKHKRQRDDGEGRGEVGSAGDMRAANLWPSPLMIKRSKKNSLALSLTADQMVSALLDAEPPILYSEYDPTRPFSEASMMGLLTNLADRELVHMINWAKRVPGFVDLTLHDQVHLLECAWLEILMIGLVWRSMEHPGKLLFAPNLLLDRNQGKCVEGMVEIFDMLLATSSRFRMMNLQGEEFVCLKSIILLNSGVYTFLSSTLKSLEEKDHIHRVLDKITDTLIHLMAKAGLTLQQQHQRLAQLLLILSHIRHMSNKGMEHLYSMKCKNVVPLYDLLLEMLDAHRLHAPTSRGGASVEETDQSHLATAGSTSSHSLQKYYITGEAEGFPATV

CCOC(=O)N1CCC(Nc2ccc(Cl)cc2N)CC1
active: Potency [7] 2.98 µM
inactive: Potency [1] | Potency [2] | Potency [3] | Potency [4] | Potency [5] | Potency [6]

SCCc1cnccn1
inactive: Potency [1] | Potency [2] | Potency [4] | Potency [8] | Potency [5] | Potency [6] | Potency [7]

[Cl][Nd]([Cl])[Cl]
inactive: Potency [1] | Potency [2] | Potency [3] | Potency [4] | Potency [6] | Potency [7]

CC(C(=O)O)c1ccc(C(=O)c2cccs2)cc1 (stereo not given)
inactive: Potency [1] | Potency [9] | Potency [4] | Potency [5] | Potency [6] | Potency [7]
active: Potency [3] 29.8 µM

CC(C)(C)S
inactive: Potency [1] | Potency [2] | Potency [3] | Potency [4] | Potency [5] | Potency [6] | Potency [7]

CCCCCCC(CO)CCCC (stereo not given)
inactive: Potency [1] | Potency [3] | Potency [4] | Potency [8] | Potency [5] | Potency [6] | Potency [7]

O=C(O)CCC(=O)OC[C@@H](NC(=O)C(Cl)Cl)[C@H](O)c1ccc([N+](=O)[O-])cc1
inactive: Potency [1] | Potency [9] | Potency [3] | Potency [4] | Potency [6] | Potency [7]

CCN(CC)C(=O)N1CCN(C)CC1
inactive: Potency [1] | Potency [9] | Potency [3] | Potency [4] | Potency [6] | Potency [7]

Cc1cccc(C)c1NC(=O)c1cc(S(N)(=O)=O)c(Cl)cc1O
inactive: Potency [1] | Potency [9] | Potency [3] | Potency [4] | Potency [8] | Potency [5] | Potency [6] | Potency [7]

CCCCCCCCCCCCCOC(=O)CCSCCC(=O)OCCCCCCCCCCCCC
inactive: viability change, negative = cytotoxic [1] 3.47% [at 19 µM] | activity change, negative = inhibition [3] 3.35% [at 19 µM] | activity change, negative = cytotoxicity [4] 6.04% [at 19 µM] | viability change, negative = cytotoxic [8] 2.43% [at 19 µM] | viability change, negative = cytotoxic [5] -3.37% [at 19 µM] | activity change [6] -0.0494% [at 18.9 µM, hits give high values] | activity change, negative = inhibition [7] 8.97% [at 19 µM]

CS(=O)(=O)c1ccc([C@@H](C[C@H]2CCC(=O)C2)C(=O)Nc2cnccn2)cc1Cl
inactive: Potency [1] | Potency [2] | Potency [3] | Potency [4] | Potency [5] | Potency [6] | Potency [7]

CC(=O)N[C@@H](Cc1ccc(O)cc1)C(=O)O
inactive: Potency [1] | Potency [9] | Potency [3] | Potency [4] | Potency [8] | Potency [6] | Potency [7]

CCCCCCC(O)CCCCCCCCCCC(=O)OC (stereo not given)
inactive: Potency [1] | Potency [3] | Potency [4] | Potency [8] | Potency [5] | Potency [6]

CC(C)Cc1ccc(CC(=O)O)cc1
inactive: Potency [1] | Potency [9] | Potency [3] | Potency [4] | Potency [8] | Potency [5] | Potency [6]

Cc1c[nH]c2ccccc12
inactive: Potency [1] | Potency [9] | Potency [3] | Potency [4] | Potency [8] | Potency [6]

O=S(=O)(O)CO
inactive: Potency [1] | Potency [3] | Potency [4] | Potency [8] | Potency [5] | Potency [6] | Potency [7]

O=C1c2ccccc2C(=O)c2c(O)ccc(O)c21
inactive: Potency [1] | Potency [3] | Potency [4] | Potency [8] | Potency [5] | Potency [6]

CC(=O)C(=O)CC(C)C
inactive: Potency [1] | Potency [2] | Potency [3] | Potency [4] | Potency [5] | Potency [6] | Potency [7]

CNCc1ccc(NC(=O)c2c[nH]c3c2C(=O)CCC3)cc1
inactive: Potency [1] | Potency [3] | Potency [4] | Potency [8] | Potency [5] | Potency [6]

Cc1ccc2nc(N)[nH]c(=O)c2c1Sc1ccncc1
inactive: Potency [1] | Potency [9] | Potency [3] | Potency [4] | Potency [8] | Potency [5] | Potency [6]

CC(=O)OCC(=O)[C@@]1(OC(C)=O)[C@@H](C)C[C@H]2[C@@H]3C[C@H](F)C4=CC(=O)C=C[C@]4(C)[C@@]3(F)[C@@H](O)C[C@@]21C
inactive: Potency [1] | Potency [9] | Potency [3] | Potency [4] | Potency [8] | Potency [5] | Potency [6]

CC1=CC[C@@]23C[C@@H]1C(C)(C)[C@@H]2CC[C@H]3C
inactive: Potency [1] | Potency [3] | Potency [4] | Potency [8] | Potency [5] | Potency [6] | Potency [7]

c1ccc(CNc2ncnc3c2ncn3C2CCCCO2)cc1 (stereo not given)
inactive: Potency [1] | Potency [2] | Potency [4] | Potency [8] | Potency [5] | Potency [7]

CC[C@@H](CO)NCCN[C@@H](CC)CO
inactive: Potency [1] | Potency [9] | Potency [3] | Potency [4] | Potency [8] | Potency [6] | Potency [7]

CCCCCCCC/C=C/C(=O)O
inactive: Potency [1] | Potency [3] | Potency [4] | Potency [8] | Potency [5] | Potency [6] | Potency [7]

Nc1ccc(S(=O)(=O)NCc2ccccc2)cc1
inactive: Potency [1] | Potency [9] | Potency [3] | Potency [4] | Potency [5] | Potency [6] | Potency [7]

CCN(CC)CCOC(=O)C(c1ccccc1)c1ccccc1
inactive: Potency [1] | Potency [9] | Potency [3] | Potency [4] | Potency [8] | Potency [5] | Potency [6] | Potency [7]

Nc1ccc(N=Nc2ccc(N)cc2)cc1
active: Potency [3] 12.2 µM
inactive: Potency [1] | Potency [2] | Potency [4] | Potency [6]

Nc1nc(-c2ccc([N+](=O)[O-])cc2)cs1
inactive: Potency [1] | Potency [4] | Potency [8] | Potency [5] | Potency [6]
active: Potency [3] 12.3 µM

CC(=O)OCC1=C(C(=O)O)N2C(=O)[C@@H](NC(=O)CSc3ccncc3)[C@H]2SC1
inactive: Potency [1] | Potency [9] | Potency [3] | Potency [4] | Potency [5] | Potency [6] | Potency [7]

C=C(C)c1ccccc1
inactive: Potency [1] | Potency [3] | Potency [4] | Potency [8] | Potency [5] | Potency [6] | Potency [7]

Nc1ccn([C@H]2CS[C@@H](CO)O2)c(=O)n1
inactive: Potency [1] | Potency [9] | Potency [3] | Potency [4] | Potency [8] | Potency [5] | Potency [6] | Potency [7]

O=C(O)CN1C(=O)c2cccc3cccc(c23)C1=O
inactive: Potency [1] | Potency [9] | Potency [3] | Potency [4] | Potency [8] | Potency [5] | Potency [6] | Potency [7]

CN1CCCN(C(c2ccccc2)c2ccc(Cl)cc2)CC1 (stereo not given)
inactive: Potency [2] | Potency [3] | Potency [4] | Potency [6]
active: Potency [8] 15 µM | Potency [7] 5.96 µM
